{"source": "PubChem BioAssay", "note": "A number with no mark means an inactive call. Activity calls are given as the source filed them.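 The calls were made as follows: active = inhibition above the hit cutoff set in the earlier primary screen (cut at about 27% in these data); inactive = the rest.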", "data": [{"target": "Protein phosphatase methylesterase 1 (Homo sapiens) (UniProt Q9Y570)", "sequence (Q9Y570 whole entry, looked up)": "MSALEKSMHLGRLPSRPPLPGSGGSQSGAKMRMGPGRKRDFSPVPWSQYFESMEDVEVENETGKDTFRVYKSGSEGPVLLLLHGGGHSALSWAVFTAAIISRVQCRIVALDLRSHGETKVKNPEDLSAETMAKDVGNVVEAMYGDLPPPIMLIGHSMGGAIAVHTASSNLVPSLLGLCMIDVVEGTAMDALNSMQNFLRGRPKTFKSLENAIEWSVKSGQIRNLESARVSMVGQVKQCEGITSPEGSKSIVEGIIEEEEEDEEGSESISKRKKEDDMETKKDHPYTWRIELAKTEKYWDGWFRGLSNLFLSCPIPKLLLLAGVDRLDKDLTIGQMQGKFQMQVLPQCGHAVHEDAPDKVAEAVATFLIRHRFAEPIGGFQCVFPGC", "experiment": "human PME-1 methylesterase inhibition confirmation – biochemical, fluorescence polarization, FP-Rh probe, triplicate (AID 2171);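 also: 0% = enzyme with DMSO and 100% = wells lacking PME-1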", "details": "recombinant PME-1, FP-Rh probe fluorescence polarization; at 5.9 µM; hits give high values", "values": [{"molecule": "N#CC1=C(N)C(C#N)(C#N)C(c2cccnc2)C2CC(c3ccccc3)CC=C12", "note": "(centres undefined)", "inhibition": "83.5% (active)"}, {"molecule": "Cc1ncc(CO)c(/C=N/NC(=S)Nc2ccc(Cl)c(Cl)c2)c1O", "inhibition": "6.06%"}, {"molecule": "COc1ccc2ccc3c(c2c1)N=C[C@]1(O3)N(C)c2ccccc2C1(C)C", "inhibition": "5.96%"}, {"molecule": "CCN(CC(=O)Nc1c(C(=O)OC)[nH]c2ccc(Cl)cc12)c1ccc2c(c1)OCO2", "inhibition": "6.28%"}, {"molecule": "CCn1c(CSc2n[nH]c(N)n2)nc2cc(C(=O)O)ccc21", "inhibition": "33.5% (active)"}, {"molecule": "C=CCN=c1scc(-c2ccco2)n1/N=C/c1ccc(O)c(O)c1O", "inhibition": "-17.6%"}, {"molecule": "c1cc2c3c(cccc3c1)NC1(CCC3(CC1)Nc1cccc4cccc(c14)N3)N2", "inhibition": "0.95%"}, {"molecule": "COc1cccc(-c2nnc(Nc3nc4c(F)cccc4s3)o2)c1", "inhibition": "46.2% (active)"}, {"molecule": "NNc1nc2cc3c(cc2s1)OCCO3", "inhibition": "8.82%"}, {"molecule": "Oc1ccc(/C=N/Nc2ccc(C(F)(F)F)cn2)c(O)c1", "inhibition": "17.8%"}, {"molecule": "N#Cc1ccccc1Cn1c(=O)n(-c2ccc(CC(=O)NCc3ccco3)cc2)c(=O)c2sccc21", "inhibition": "38.4% (active)"}, {"molecule": "O=C(O)c1ccc(-c2ccc(/C=N/Nc3ccc([N+](=O)[O-])cc3)o2)cc1", "inhibition": "33.5% (active)"}, {"molecule": "Cc1cc(N(C)C)ccc1N=Nc1ccc2ncccc2c1", "inhibition": "42.3% (active)"}, {"molecule": "O=C(/C=C1\\NC2(CCCC2)Cc2ccccc21)C(=O)N/N=C/c1ccc(O)c(O)c1", "inhibition": "-18.9%"}, {"molecule": "O=C(CN1CCCc2ccccc21)N/N=C/c1c(O)ccc2ccccc12", "inhibition": "5.54%"}, {"molecule": "CN=c1scc(-c2cccs2)n1/N=C/c1ccc(O)c(O)c1O", "inhibition": "50.1% (active)"}, {"molecule": "Cc1ccc(C(=O)N/N=C/c2ccc(-c3ccc(Br)cc3[N+](=O)[O-])o2)o1", "inhibition": "33.1% (active)"}, {"molecule": "O=C(O)c1ccccc1N/N=C/c1cc(Br)cc(Br)c1O", "inhibition": "43.7% (active)"}, {"molecule": "O=C(c1ccc2c(c1)OCO2)N1CCCC(c2ccccc2)C1", "note": "(centres undefined)", "inhibition": "22%"}, {"molecule": "Cc1cc(C)c2c(N)c(-c3nc4ccccc4[nH]3)sc2n1", "inhibition": "3.16%"}, {"molecule": "COc1ccc(O)c(/C=N/Nc2nc(C)cc(-c3ccccc3)n2)c1", "inhibition": "39% (active)"}, {"molecule": "O=[N+]([O-])c1ccccc1N/N=C/c1c[nH]c2ccccc12", "inhibition": "42.3% (active)"}, {"molecule": "CCCn1c(N)c(C(=O)CN(C)CC(=O)Nc2ccccc2CC)c(=O)[nH]c1=O", "inhibition": "20.4%"}, {"molecule": "Cc1ccccc1NC1=C/C(=N\\S(=O)(=O)c2cccs2)c2ccccc2C1=O", "inhibition": "38.4% (active)"}, {"molecule": "O=c1[nH]c(N/N=C\\c2ccc3c(c2)OCO3)nc2ccccc12", "inhibition": "24.6%"}, {"molecule": "O=C(N/N=C/c1c(Cl)[nH]c2ccccc12)c1ccc2c(c1)OCCO2", "inhibition": "20.6%"}, {"molecule": "N=C1CCC(=N)c2c1c(O)c1ccccc1c2O", "inhibition": "21.1%"}, {"molecule": "O=C(OCCN(C1=NS(=O)(=O)c2ccccc21)c1ccc(Cl)cc1)c1ccco1", "inhibition": "20.6%"}, {"molecule": "COc1ccc(NC(=O)Nc2nnc(N3CCCCC3C)s2)cc1OC", "note": "(centres undefined)", "inhibition": "43.7% (active)"}, {"molecule": "CC1=Nc2ccccc2/C1=C/c1sc(=N)n(-c2nccs2)c1O", "inhibition": "40.4% (active)"}, {"molecule": "CCCn1nc([N+](=O)[O-])c(C(C#N)c2nc3ccccc3o2)c(Cl)c1=O", "note": "(centres undefined)", "inhibition": "36.5% (active)"}, {"molecule": "CCc1cccc2c(C(=O)COC(=O)c3ccc([N+](=O)[O-])s3)c[nH]c12", "inhibition": "24.6%"}, {"molecule": "CCC(CNc1cc(OC)cc2cccnc12)NC1CCCCC1", "note": "(centres undefined)", "inhibition": "9.75%"}, {"molecule": "CCCCOC(=O)c1ccc(NC(=O)Nc2ccc(OC)c(OC)c2)cc1", "inhibition": "14.7%"}, {"molecule": "CCc1ccc(S(=O)(=O)/N=C2/C=C(Sc3ncn[nH]3)C(=O)c3ccccc32)cc1", "inhibition": "52.9% (active)"}, {"molecule": "O=C(N=Nc1c(O)n(Cc2ccccc2)c2ccccc12)c1cc2ccccc2cc1O", "inhibition": "54.8% (active)"}, {"molecule": "Cc1ccc(S(=O)(=O)N2CCOCC2)cc1NC(=O)COC(=O)c1ccccc1OCc1c(C)noc1C", "inhibition": "16.8%"}, {"molecule": "CCc1ccc(S(=O)(=O)/N=C2\\C=C(Nc3cccc(C(=O)O)c3)C(=O)c3ccccc32)cc1", "inhibition": "38.4% (active)"}, {"molecule": "C=C(C)COc1ccc(-c2[nH]ncc2-c2ccc(OC)c(OC)c2)c(O)c1", "inhibition": "22.1%"}]}]}
